Measurements from PubChem BioAssay (NCI).
About 83,000 compounds went through this panel and 20% of them were active in at least one assay; those are over-represented in the sample as a whole.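 Cell lines were cultured in 96-well plates, exposed to a single compound concentration, and assessed for percent growth 48 hours later.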 Unmarked numbers belong to inactive results. The source made the active and inactive calls. The calls were made as follows: active = growth percent below 10; inactive = the rest.

How the values were obtained:
Assay in all cases: NCI-60 one-dose screen, 48 h (100 = growth as untreated, 0 = no growth, -100 = all killed)
Conditions in all cases: 10 µM unless noted
T-47D breast = system: T-47D breast
MDA-MB-435 melanoma = system: MDA-MB-435 melanoma
SW-620 colon = system: SW-620 colon
MCF7 breast = system: MCF7 breast
HCT-116 colon = system: HCT-116 colon
HCC-2998 colon = system: HCC-2998 colon
KM12 colon = system: KM12 colon

Compound	growth (T-47D breast)	growth (MDA-MB-435 melanoma)	growth (SW-620 colon)	growth (MCF7 breast)	growth (HCT-116 colon)	growth (HCC-2998 colon)	growth (KM12 colon)
O=c1[nH]c2cc(Cl)c(Cl)cc2n2cc3ncccc3c12	49%	87%	53.4%	30.4%	71.1%	88%	78.4%
CC(C)OC(=O)Nc1cc(F)c(F)cc1F	104%	103%	99.2%	94.3%	110%	101%	101%
COc1cc(OC)cc(C(=O)Nc2cc(-c3cccnc3)nc(NCCCN3CCOCC3)n2)c1	72.8%	102%	99.9%	88%	89.2%	123%	104%
Cc1nn(-c2ccccc2)c(N2CCOCC2)c1-c1nc2ccc([N+](=O)[O-])cc2[nH]1	95.8%	96.1%	116%	96.6%	97.8%	133%	103%
O=C(CCN1CCCCC1)c1ccc2ccccc2c1	91%	110%	107%	87.8%	103%	109%	102%
COc1ccc(NC(=O)Nc2ccc(-c3cccnc3)cc2N2CCC(CO)CC2)cc1	68.8%	26%	65.2%	31.8%	12.5%	42%	38.8%
CS(=O)(=O)c1cccnn1	95.2%	104%	95.5%	94%	96.5%	110%	106%
Nc1nc(Cl)c2ncn(Cc3cc4c(cc3I)OCO4)c2n1	30.9%	34.6%	18.3%	18.9%	16.7%	76.4%	9.48% (active)
C[C@]12CCc3c(ccc4cc(O)ccc34)[C@@H]1CC[C@H]2O	91.8%	80.1%	99.1%	116%	102%	107%	98.1%
COc1ccc2nc3cc(Cl)ccc3c(Nc3ccc(O)cc3)c2c1	80%	96%	49.1%	24.6%	53.1%	62.1%	63.5%
COC(=O)c1cc2c(=O)[nH]cc3c2c(n1)CCC3	91.9%	119%	103%	94.1%	106%	88.4%	106%
FC(F)(F)c1ccc2c(c1)Sc1ccccc1N2	77.7%	97.1%	100%	95.4%	100%	102%	95%
Cc1cccc(C[C@H](NC(=O)Nc2ccc(Cl)cc2F)C(=O)N[C@@H]2C(=O)N3C[C@H](OC(=O)CCN(C)C)C[C@H]3C(=O)N3CCCC[C@H]3C(=O)N[C@@H](C)C(=O)N3C[C@H](C)C[C@H]3C(=O)O[C@H]2C)c1	13.8%	14.6%	30.2%	13.4%	-29% (active)	19%	23%
Cc1ccc(-n2nc3n(/c2=N\C(=O)NS(=O)(=O)c2ccc(C)cc2)CCN3C2=NCCN2)cc1	78.3%	97.3%	104%	94.6%	87.3%	97.3%	105%
CCOC(=O)C(=Cc1ccccc1[N+](=O)[O-])C(=O)OCC	25.5%	15.6%	19.2%	10.4%	7.82% (active)	48.3%	-17.7% (active)
Oc1ccc(N=Nc2nccs2)c(O)c1	58.1%	64.4%	41.3%	57.1%	5.98% (active)	73.4%	51.7%
Nc1cc(Cl)cc2cccnc12	112%	106%	102%	95.2%	109%	93.5%	101%
Cn1cc(-c2noc(-c3cn(C)c4ncc(Br)cc34)n2)c2cc(Cl)ccc21	31.6%	68.3%	39.9%	65.9%	35.2%	93.9%	75.7%

Compound	growth (T-47D breast)	growth (MDA-MB-435 melanoma)	growth (SW-620 colon)	growth (MCF7 breast)	growth (HCT-116 colon)	growth (HCC-2998 colon)	growth (KM12 colon)
COc1ccc(C(=O)CCC(=O)O)cc1	33.9%	107%	84.5%	21.2%	7.77% (active)	102%	103%
O=C(Nc1ccc(Nc2ccncc2)cc1)c1ccc([N+](=O)[O-])cc1	29.7%	79.5%	30.5%	51.6%	27.3%	66.7%	79.5%
Cc1cc(C)c(O)c(CNCCCNCc2cc(C)cc(C)c2O)c1	67.3%	2.52% (active)	71.8%	38.2%	51.6%	-51.4% (active)	61.3%
CCCCOC(=O)c1c(C)[nH]c(/C=C2\N=C(c3ccc[nH]3)C=C2OC)c1C	-46.1% (active)	-51.1% (active)	11.6%	-44.2% (active)	-76.1% (active)	-28.1% (active)	-5.76% (active)
COc1ccc(/C=C(/C2=NCCN2)n2ccc3ccccc32)cc1	86.2%	89.9%	87.1%	83.4%	83%	98.5%	95.8%
Cc1cc(C)c(-c2cc(O)c(-c3c(C)cc(C)cc3C)cc2O)c(C)c1	43%	2.34% (active)	26.2%	21.7%	22.6%	45.8%	23.9%
Nc1ccc(Cl)c([N+](=O)[O-])c1	91.9%	95.1%	104%	101%	97.7%	94.4%	96.1%
COc1ccc2c(c1)C(C)Cc1c(Cl)nc(C)nc1N2C (centres undefined)	39.6%	-20.5% (active)	24.8%	19.7%	12.2%	30.3%	21%
O=C(O)c1cccc(CN2CCN(c3cc4c(cc3F)c(=O)c(C(=O)O)cn4C3CC3)CC2)c1O	96.6%	99%	102%	97.6%	104%	105%	104%
O=C1COCCN1c1ccc(NCc2cn(Cc3cccc4ccccc34)c3ccccc23)cc1	43.1%	98%	83%	63.4%	39.3%	103%	96.5%
CCCCCn1sc(=O)n(Cc2ccc(CNC(=O)OCc3ccc4cccc(O)c4n3)cc2)c1=O	-47.3% (active)	-70.1% (active)	-48.5% (active)	0.802% (active)	-76.9% (active)	5.53% (active)	11.8%
C=C(C)[C@@H]1CC[C@]2(C(=O)NCCNCCNCCN)CC[C@]3(C)[C@H](CC[C@@H]4[C@@]5(C)CC[C@H](O)C(C)(C)[C@@H]5CC[C@]43C)[C@@H]12	-32.6% [100 µM] (active)	-89.2% [100 µM] (active)	-86.7% [100 µM] (active)	-60.5% [100 µM] (active)	-26.5% [100 µM] (active)	-90.4% [100 µM] (active)	-52.2% [100 µM] (active)
O=C(O)c1ccccc1C(F)(F)F	76.5%	107%	98.7%	92.8%	91.2%		96.3%
Cn1ncc2c(Nc3ccc(O)cc3)nc(Cl)nc21	106%	102%	118%	94%	108%	105%	106%
Cc1cc(C)c(S(=O)(=O)/N=c2/n(-c3ccccc3)nc3n2CCN3C2=NCCN2)c(C)c1	77.8%	69.5%	84.8%	90.8%	55.7%	61.5%	85.4%
O=C1COCCN1c1ccc(NCc2cn(Cc3ccccc3)c3ccccc23)cc1	44.9%	97.9%	84.9%	63.9%	62.9%	105%	104%
CCN(CC)CC(C)Nc1ccc(C)c2sc3ccccc3c(=O)c12 (centres undefined)	53.6%	59.1%	55.8%	32.6%	34.6%	45.9%	55%
